Results filed as inconclusive are left out. Entries that show only a call come without a potency. Active and inactive are the calls of the source. Calls follow the shape of the dose curve; as a rule, active = well fitted inhibition curve with a large enough effect; inconclusive = small, poorly fitted or top-dose-only effect; inactive = flat fitted curve, though single readings scatter.
Assay: Counterscreen Assay for Enhancers of SMN2 Splice Variant Expression: Modulation of SMN1 Expression
Details: HEK293 SMN1-luciferase reporter, luminescence, 30-36 h; series mostly up to 22.8 µM
Description: NIH Chemical Genomics Center [NCGC] NIH Molecular Libraries Probe Production centers Network [MLPCN] MLPCN Grant: R03 MH084179-01 Assay Submitter (PI): Elliot Androphy NCGC Assay Overview: Spinal muscular atrophy (SMA) is caused by insufficient levels of the survival motor neuron protein SMN. The SMN locus on chromosome 5q13 contains two inverted copies of SMN called SMN1 and SMN2 which are 99% identical at the amino acid level. SMN1 is a fully functional protein and SMN2 skips exon 7 90% of the time. Skipping of exon 7 produces non-functional protein product. 10% of the SMN2 protein includes exon 7 and is fully functional. In the SMA disease state, mutations in the SMN1 locus are the cause of the disease state. Because only 10% of SMN2 is of the fully functional form, it is not sufficient to overcome the deficiency produced by the loss of the SMN1 product. A therapy that either increase the amount of SMN2 product made or to increase the inclusion of exon 7 has been proposed for the treatment of SMA. We have designed an assay to identify small molecules that can increase the amount of functional SMN2 product by appending a luciferase reporter gene after the native SMN2 gene, such that inclusion of exon 7 in the expressed product places the luciferase sequence in frame, thus generating functional luciferase enzyme. […]

SMILES	Potency
CCc1ccc2nc(N3CCC(C(=O)N4CCC5(CC4)OCCO5)CC3)sc2c1	inactive
CC[C@]1(O)CC(O[C@@H]2CC(N(C)C)C(O)C(C)O2)c2c(cc3c(c2O)C(=O)c2c(O)cccc2C3=O)C1C(=O)OC (some centres not stated)	1120 nM (active)

Reference: PubChem BioAssay AID1739 (National Center for Advancing Translational Sciences (NCATS), 2009)
